# IL1B secr inh: blocks inflammasome-driven IL-1 beta release. AID 743279. 360,000 compounds, 4.7% hits. activity change, % at 57.5 µM. THP-1 LPS/ATP IL-1B secretion, AlphaLISA, 16 h; active compounds read low; in the data active = activity change below about -50%; inconclusive = mostly about -30% to -49%
#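 THP-1 cells pretreated 1 hr with compounds (up to 57.5 uM final), then stimulated with LPS (250 ng/mL final) plus ATP (1.25 mM final); secreted IL-1B measured by AlphaLISA after 16 hr, decreased signal indicating inhibition.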
# RORg inh: ROR gamma (mouse) transcription inhibition | P51450 | Drosophila S2 Gal4-RORgamma UAS-luciferase reporter, 20 h | Potency, µM (series often up to 53.6 µM), without a hit: at the top dose activity change, negative = inhibition, most hits filed as inhibitors | 310,000 compounds, 5.4% hits | AID 2551; also: potency is read from the fitted curve at half-maximal effect; nearly all actives have a fitted effect of over 60% in size
# Target sequence (P51450 whole entry, looked up, the tested form may be a part): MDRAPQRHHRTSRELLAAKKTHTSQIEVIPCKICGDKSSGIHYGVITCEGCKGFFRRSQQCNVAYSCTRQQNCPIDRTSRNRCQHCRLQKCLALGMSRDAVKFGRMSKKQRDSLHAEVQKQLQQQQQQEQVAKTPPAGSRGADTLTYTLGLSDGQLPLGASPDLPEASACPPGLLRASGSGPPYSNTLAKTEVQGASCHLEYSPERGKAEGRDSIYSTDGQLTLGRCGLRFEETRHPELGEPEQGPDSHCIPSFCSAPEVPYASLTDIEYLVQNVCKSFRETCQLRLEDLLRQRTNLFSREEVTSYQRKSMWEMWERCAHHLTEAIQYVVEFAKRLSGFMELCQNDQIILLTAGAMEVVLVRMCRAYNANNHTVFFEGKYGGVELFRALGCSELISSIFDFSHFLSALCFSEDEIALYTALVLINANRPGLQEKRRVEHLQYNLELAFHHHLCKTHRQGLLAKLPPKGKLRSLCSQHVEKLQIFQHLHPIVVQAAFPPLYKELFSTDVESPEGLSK
#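 Using a luciferase readout, inhibitors were identified by reduced reporter activity in Drosophila cells coexpressing a copper-inducible Gal4–ROR gamma fusion and UAS-driven Photinus luciferase, incubated 20 hr after 700 uM copper sulfate.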
# Gal4-VP16 FLuc: Gal4-VP16 reporter inhibition counter-screen | 310,000 compounds, 3.5% hits | Potency, µM (highest dose often 53.6 µM), without a hit: at the top dose activity, negative = inhibition, hits mostly inhibitors | Drosophila S2 Gal4-VP16 UAS-luciferase, luminescence, 20 h;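 also: Gal4-VP16 expression switched on by copper sulfate through the metallothionein promoter; potency is read from the fitted curve at half-maximal effect; nearly all actives have a fitted effect of over 50% in size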
# LDHA inh: blocks human lactate dehydrogenase A. purified LDHA, NADH/diaphorase-resazurin fluorescence; active compounds read low. activity change, % (values are at about 110 or 230 µM). 480,000 compounds, 0.15% hits. AID 1347041; in the data active = activity change below about -30%; inconclusive = mostly about -25% to -30%;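 also: plate controls were DMSO wells for no effect and wells without enzyme for full effect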
#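 Human LDH5 at 2 nM final in Tris HCl pH 7.4 with 0.06 mM NADH and 0.2 mM pyruvate, reacted 5 minutes at room temperature. Remaining NADH coupled via diaphorase/resazurin; resorufin fluorescence read at 0 and 20 minutes, normalized to enzyme-free and DMSO wells.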
# TDP1 cell noCPT: qHTS for Inhibitors of human tyrosyl-DNA phosphodiesterase 1 (TDP1): qHTS in cells in absence of CPT; 420,000 compounds, 15% hits; Potency, µM (titrated, usually from 46.2 µM), inactives show top-dose activity change, negative = growth inhibition, actives largely listed as inhibitors; AID 686978, 2013; DT40 Tdp1-/- hTDP1 cells, no CPT, ATP luminescence, 48 h; also: potency is read from the fitted curve at half-maximal effect; nearly all actives have a fitted effect of over 55% in size
#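 Seeded 400 DT40-hTDP1 cells/well (vehicle DMSO, no 20 nM CPT); pinned compounds; ≥48 hr at 37 °C; CellTiter-Glo luminescence as viability measure.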
# DT40 TDP1 CPT: growth inhibition of DT40 Tdp1-/-;hTDP1 cells with camptothecin (screen for TDP1 inhibitors); AID 686979; chicken DT40 Tdp1-/-;hTDP1 cells + 20 nM CPT, ATP luminescence, 48 h; Potency, µM (doses to about 46.2 µM), inactives show at the top dose activity change, negative = growth inhibition, usual class: inhibitors; 420,000 compounds, 12% hits; also: potency is read from the fitted curve at half-maximal effect; nearly all actives have a fitted effect of over 55% in size
#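 Chicken DT40 Tdp1-/- cells stably complemented with human TDP1 were seeded at 400 cells/well in medium containing 20 nM camptothecin, exposed to pin-transferred compounds, and grown at 37 °C for at least 48 hr. Viability was read as ATP luminescence.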
# Active calls of the source: *; ? = inconclusive; / = no result given; ! = not confirmed by another sample. An excerpt weighted towards active compounds, which were near 18% of everything screened. Unless noted, calls follow the shape of the dose curve; as a rule, active = well fitted curve in the direction sought with a large enough effect; inconclusive = small, poorly fitted or top-dose-only effect, or another doubt; inactive = no such curve, though single readings can be large; an effect the other way counts as inactive or inconclusive. Unless noted, % is scaled to controls: 0 for no effect and ±100 for the full control effect.
SMILES,IL1B secr inh,RORg inh,Gal4-VP16 FLuc,LDHA inh,TDP1 cell noCPT,DT40 TDP1 CPT
COC(=O)c1cc(Cl)ccc1NCC(N)c1ccccc1 (stereo not drawn),?,/,/,-2,?,18µM*
CCCCCCCCN1C(=O)[C@H](CC(=O)N2CCN(C(=O)OCC)CC2)C[C@@]2(C(=O)OCC)CCCC=C12,-22,/,/,4,?,16µM*
COc1ccc(Cc2noc(CN3CCN(C4CCc5ccccc5C4)CC3)n2)cc1OC (stereo not drawn),-18,-5%,-29%,-3,21µM*,?
CCCn1nc(NS(=O)(=O)c2ccccc2)c2cc3ccccc3nc21,-3,?,-4%,-5,-3%,2%
Cc1cc(O)c2c(CN3CCN(CCO)CC3)cc(=O)oc2c1,/,/,/,5,/,/
COc1ccc(CCNC(=O)COc2ccc3c(C)cc(=O)oc3c2)cc1OC,-14,3%,4%,-8,13µM*,?
CCCSc1ncc(Cl)c(C(=O)N2CCN(c3cccc(Cl)c3)CC2)n1,/,/,/,0,?,1.8µM*
Cc1occc1C(=O)NNC(=S)Nc1cccc([N+](=O)[O-])c1,29,-42%,-2%,-6,23µM*,?
O=C(Cn1c(=O)n(CCc2c[nH]c3ccccc23)c(=O)c2cccnc21)Nc1ccccc1F,-7,3%,5%,-16,23µM*,15µM*
COc1ccccc1C(=O)N=Nc1c(O)[nH]c2ccc([N+](=O)[O-])cc12,23,16%,9%,1,23µM*,?
Cc1ccc(NC(=O)CCCCCCCCCCC2COCCO2)c(C)c1 (stereo not drawn),1,13%,1%,-10,18µM*,21µM*
CC(=O)Nc1ccc(/C=N/Nc2nc3ccccc3s2)cc1,52,-9%,3%,-1,-25%,-27%
COc1cc(-c2c(CCO)sc3ccccc23)cc(OC)c1OC,130,/,/,1,6.5µM*,6.5µM*
FC(F)(F)c1cc(CCN2CCNC[C@@H]2c2ccccc2)cc(C(F)(F)F)c1,?,/,/,3,?,16µM*
FC(F)Oc1ccc(-n2cc(-c3ccc(Cl)cc3)[n+]3c2CCCCC3)cc1,-19,6%,-14%,-2,4.6µM*,4.6µM*
COc1ccc(Nc2nc(-c3ccccc3O)nc3ccccc23)c(OC)c1,/,/,/,-8,/,/
O=S(=O)(Cc1ccc(F)cc1)Nc1nc2c(s1)CCCC2,/,/,/,-23,/,/
CSc1ccc(C(O)c2ncc(-c3ccc(F)cc3)[nH]2)cc1 (stereo not drawn),10,/,/,-6,15µM*,29µM*
CC(NC(=O)c1nccnc1N)c1ccc2ccccc2c1 (stereo not drawn),/,/,/,2,/,/
Clc1ccccc1Nc1nc(NCc2ccccc2)nc2ccsc12,-28,/,/,-6,9.2µM*,9.2µM*
COCCn1c(=O)c(-c2ccc(OC)cc2)nc2cnc(N3CCNCC3)nc21,/,-18%,-16%,/,?,?
CCOC(=O)N1CCC(NC(=O)CS(=O)Cc2nc(-c3ccc(C)cc3)oc2C)CC1 (stereo not drawn),10,9%,1%,-3,-15%,?
Cc1csc2nc(O)c(C(=O)NC3CCCCC3)c(=O)n12,14,/,/,7,?,?
C(=NN1CCCCCC1)c1ccc2ccccc2n1,-4,/,/,-4,16µM*,?
Cc1nc(C(=O)N2CCCC(C(=O)c3cccc(OC(C)C)c3)C2)cs1 (stereo not drawn),14,?,-1%,2,15µM*,10µM*
CCOc1cnn(-c2cc(Oc3ccc(C)cc3)ncn2)c(=O)c1Cl,-1,4%,4%,-1,-25%,2%
O=S(=O)(Nc1ccc(O)c2ccccc12)c1cccs1,-99*,?,-26%,28,4.6µM*,2.1µM*
COC(=O)C1=C(C)NC(C)=C([N+](=O)[O-])C1c1ccccc1C(F)(F)F (stereo not drawn),-12,20%,0%,-5,12µM*!,17µM*

# Assay outcomes: PubChem BioAssay, National Center for Advancing Translational Sciences (NCATS)
